# Sfp PPTase inh = Sfp phosphopantetheinyl transferase inhibition; hit rate 3.5% among 310,000; Potency, µM, hits mostly inhibitors; Biochemical Sfp PPTase activity, qHTS; Q9F4F7;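 note: the enzyme is Sfp with the accession as filed and its product quenches rhodamine fluorescence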
#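 Fluorescence-quenching assay: 15 nM Sfp-PPTase preincubated 15 min at room temperature with compound, then 5 uM rhodamine-CoA and 12.5 uM BHQ-2-labelled YbbR peptide added. Fluorescence (ex 525/em 598 nm) read at start and after 30 min; difference gives rate.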
# ALDH1A1 inh = ALDH1A1 (human) enzyme inhibition | P00352 | Potency, µM (top dose mostly 75.3 µM), hits mostly inhibitors | hit rate 7.3% among 220,000 | Purified ALDH1A1, NADH fluorescence, propionaldehyde substrate; active = well fitted inhibition curve with a large enough effect, not every such curve was filed as active; inconclusive = small, poorly fitted or top-dose-only effect, or another doubt; inactive = no such curve, though single readings can be large or run the other way
# PLK1 PBD block = inhibitors of human PLK1 polo-box domain binding; P53350; Plk1 PBD binding of FITC phosphopeptide, fluorescence polarization; Potency, µM, actives largely listed as inhibitors; hit rate 2.8% among 360,000; note: series mostly up to about 57 µM; nearly all actives have a fitted effect of over 65% in size
# Target sequence (P53350 whole entry, looked up, the tested form may be a part): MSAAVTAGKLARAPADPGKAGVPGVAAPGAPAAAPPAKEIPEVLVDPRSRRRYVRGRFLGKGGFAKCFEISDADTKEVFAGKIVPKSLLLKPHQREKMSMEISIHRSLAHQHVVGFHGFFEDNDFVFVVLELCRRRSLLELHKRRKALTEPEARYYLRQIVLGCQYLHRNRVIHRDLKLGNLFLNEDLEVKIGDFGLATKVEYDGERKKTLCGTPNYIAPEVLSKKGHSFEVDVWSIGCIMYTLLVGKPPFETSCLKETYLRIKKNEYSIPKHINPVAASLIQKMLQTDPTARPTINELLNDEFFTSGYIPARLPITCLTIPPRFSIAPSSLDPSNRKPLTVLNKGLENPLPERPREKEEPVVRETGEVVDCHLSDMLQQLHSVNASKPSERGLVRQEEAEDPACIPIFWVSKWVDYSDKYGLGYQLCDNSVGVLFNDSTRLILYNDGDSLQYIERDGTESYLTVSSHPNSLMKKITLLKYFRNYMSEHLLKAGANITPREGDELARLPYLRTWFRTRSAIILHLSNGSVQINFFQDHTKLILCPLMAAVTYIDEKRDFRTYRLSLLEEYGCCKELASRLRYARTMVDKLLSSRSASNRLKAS
# RORgamma inh = inhibitors of mouse ROR gamma transcriptional activity; AID 2551; P51450; Potency, µM (titrated, usually from 53.6 µM), hits mostly inhibitors; Drosophila S2 Gal4-RORgamma UAS-luciferase reporter, 20 h; hit rate 5.4% among 310,000; note: nearly all actives have a fitted effect of over 60% in size
#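 Drosophila S2 cells stably expressing Gal4-DBD/mouse RORγ fusion under metallothionein promoter plus UAS-luciferase; compound 1 h, then 700 uM CuSO4 induction for 20 h at ambient temperature; inhibition read as reduced luminescence.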
# Gal4-VP16 FLuc = inhibits Gal4-VP16 luciferase reporter, ROR gamma counter-screen; AID 2546; Drosophila S2 Gal4-VP16 UAS-luciferase, luminescence, 20 h; hit rate 3.5% among 310,000; Potency, µM (highest dose often 53.6 µM), actives largely listed as inhibitors;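 note: Gal4-VP16 expression switched on by copper sulfate through the metallothionein promoter; nearly all actives have a fitted effect of over 50% in size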
# A number is an active result; i = inactive; ? = inconclusive; nt = no result given; [ ] = remark or other dose. A selection: hits, their analogues and other compounds. The true share with any hit is near 12%. Unless noted, calls come from the whole dose curve; as a rule, active = well fitted curve in the direction sought with a large enough effect; inconclusive = small, poorly fitted or top-dose-only effect, or another doubt; inactive = no such curve, though single readings can be large; an effect the other way counts as inactive or inconclusive.
SMILES,Sfp PPTase inh,ALDH1A1 inh,PLK1 PBD block,RORgamma inh,Gal4-VP16 FLuc
Cc1nc(NC(=O)c2ccc(Cl)cc2)nc2cc3c(cc12)OCO3,i,?,i,i,i
CCN(CC)CCN(C(=O)CCS(=O)(=O)c1ccccc1)c1nc2cc(C)cc(C)c2s1,i,nt,i,20µM,i
COc1ccc(-c2coc3c(C(=O)NCC4CC4)cccc23)c(C)c1,nt,nt,i,nt,nt
COc1ccc(/C=C/C(=O)NC(=S)Nc2ccc(Br)cn2)cc1,i,nt,i,?,i
Cc1ccc(C(=O)N2CCN=C2SCc2ccc([N+](=O)[O-])cc2)cc1,i,?,i,?,?
CC(C)(C)c1ccc(-n2nc(C(N)=O)c(O)cc2=O)cc1,i,i,4.7µM,i,i
CN(C)C1CCCCC=CC(=O)NC1 (stereo unspecified),nt,nt,i,nt,nt
Cc1ccc(-n2c(O)c(/C=N/Nc3ccc(S(=O)(=O)N4CCOCC4)cc3[N+](=O)[O-])c3ccccc3c2=O)c(C)c1,i,i,?,?,?
COc1ccc(CC(=O)Nc2nc3ccc(F)cc3s2)cc1S(=O)(=O)N1CCOCC1,i,20µM,i,i,i
CCCc1cc(=O)[nH]c2nnc(SCC(=O)Nc3cc(C)on3)n12,nt,nt,i,nt,nt
CC1CC(C)(C)CC2(C1)NC(=O)N(CC(=O)Nc1ccc3c(c1)OCO3)C2=O (stereo unspecified),nt,nt,i,nt,nt
O=S(=O)(/N=S1/CC=CCN1S(=O)(=O)c1ccccc1)c1ccccc1 (stereo unspecified),1.41µM,2µM,1.5µM,11.2µM,?
Nc1ccc2nc(N)sc2c1,nt,nt,i,nt,nt
Cc1ccc(-c2nnc(SCC(=O)Nc3cccnc3Cl)n2N)cc1,nt,nt,i,nt,nt
Oc1ccc(C2=CSC3=NCCN23)cc1O,89µM,nt,i,?,i
CCNC(=S)Nc1c(C)n(C)n(-c2ccccc2)c1=O,i,i,i,i,i
CN(Cc1ccccc1)C(=O)c1ccc2c(c1)OCO2,i,i,i,?,i
COC(=O)C1=C(C)N(CCc2ccc(OC)c(OC)c2)C(=O)C1,i,?,i,i,i
C[C@@H]1O[C@H](C2CCCC2)Cc2[nH]c(=S)[nH]c(=O)c21,nt,nt,i,nt,nt
Cc1ccc2c(Cl)cc(Cl)c(OCC(=O)NC3CCS(=O)(=O)C3)c2n1 (stereo unspecified),i,i,i,8.9µM,11µM
O=C(C[n+]1cc(-c2ccc(Cl)c(Cl)c2)n2c1CCC2)N1c2ccccc2Sc2ccccc21,44.7µM,?,i,?,i
Cc1cc(C)cc(NC2=NCC(=O)N2Cc2ccccc2)c1,i,i,?,?,i
COc1cc(C(=S)N2CCOCC2)ccc1OC(=O)c1cccc(C)c1,79µM,nt,?,?,i
COc1cc2c(cc1NC(=O)COC(=O)[C@@H](NS(=O)(=O)c1cccc(Cl)c1)C(C)C)oc1ccccc12,i,?,i,12.6µM,11.2µM
O=C(Nc1sc2c(c1C(=O)c1ccc(Cl)cc1)CCCC2)c1cccnc1,32µM,20µM,i,i,i
SMILES,Sfp PPTase inh,ALDH1A1 inh,PLK1 PBD block,RORgamma inh,Gal4-VP16 FLuc
Clc1ccccc1-c1ccc(/C=N/Nc2nncc(-c3ccccc3)n2)o1,i,i,i,1.4µM,10µM
COc1ccccc1C(=O)NCCNC(=O)c1ccco1,i,i,26.7µM,i,i
Cc1ccc(S(=O)(=O)c2ccsc2NC(=O)c2ccccc2)cc1,nt,nt,i,nt,nt
c1csc(C2C3=C(Nc4ncnn42)c2ccccc2OC3)c1 (stereo unspecified),50µM,?,i,i,i
CCOC(=O)N1CCN(C(=O)c2oc(=O)c3ccccc3c2-c2ccc(C)cc2)CC1,i,0.0141µM,i,i,i
CC(=O)Nc1ccc(/C(C)=N/Nc2nc(N3CCOCC3)nc(N3CCOCC3)n2)cc1,i,i,30µM,i,i
CC(C)C(=O)N1CCN(C2=NS(=O)(=O)c3ccccc32)CC1,i,i,6.7µM,i,i
CC(=O)Oc1ccc(Cn2cnc3cc4ccccc4cc32)cc1,i,?,i,i,i
CCC/C(=N/Nc1ccc(Cl)cc1)c1cnnc(-c2ccccc2)n1,nt,nt,i,nt,nt
Cc1cc(/C=C2/C(=N)N3C(c4ccccc4)=CSC3=NC2=O)c(C)n1-c1ccccc1,i,i,i,?,i
Fc1ccc(-n2c(-c3cc(C4CC4)[nH]n3)n[nH]c2=S)cc1Cl,?,nt,i,?,i
S=c1[nH]nc(C2CC2c2ccc(Cl)cc2)n1-c1ccc(Cl)cc1 (stereo unspecified),i,i,i,2.2µM,?
Nc1ncnc2nc(SCC(=O)N3CCN(c4ccccc4)CC3)[nH]c12,i,?,i,i,i
CCOC(=O)C1C(=O)C(=O)N(C(C)C)C1C(=O)OCC (stereo unspecified),nt,nt,i,nt,nt
O=C(NN1CCOCC1)c1cccc2ccccc12,i,i,30µM,i,i
C/C=C(\C)C(=O)N1CC2(CC(c3cccc(NC(=O)CC(c4ccccc4)c4ccccc4)c3)=NO2)C[C@H]1C(N)=O (stereo partly specified),i,nt,nt,i,i
COc1ccc(C[N+](C)(C)N)cc1OC,nt,i[13.5 µM],nt,nt,nt
CC(=O)N1CC=CC1(CC(C)C)C(=O)NCc1ccccn1 (stereo unspecified),i,i,nt,i,i
Nc1nc(N)nc(CC(=O)O)n1,nt,i[13.5 µM],nt,nt,nt
CC(C)CN1CC2(CCN(S(=O)(=O)c3ccccc3)CC2)C1,i,i,nt,i,i
CCOC(=O)c1sc(NC(=O)CSc2n[nH]c(-c3ccccc3)n2)c(C#N)c1C,7.08µM,2.82µM,3.77µM,1.26µM,5.62µM
Cc1cc(Nc2ccc(O)cc2)ccc1N,nt,3.2µM,nt,i,i
O=C(O)C1CCCN1C(=O)c1cncc(Br)c1 (stereo unspecified),i,20µM,i,i,i
CC1=NN(c2ccccc2)C(=O)C1N=Nc1ccc(N)cc1 (stereo unspecified),i,?,23.8µM,i,8.91µM
Cc1cc(Sc2nnc(N)s2)c2ccccc2n1,i,i,?,7.9µM,11µM
SMILES,Sfp PPTase inh,ALDH1A1 inh,PLK1 PBD block,RORgamma inh,Gal4-VP16 FLuc
CN1CCN(NC(=S)NC2CCCC2)CC1,i,i,i,i,i
O=C(CCC(=O)OCC(=O)c1cccc([N+](=O)[O-])c1)NC1CCCCC1,i,nt,i,i,i
CCOC(=O)SC1=N/C(=C\c2ccc(N(C)C)cc2)C(=O)S1,i,5µM,i,13µM,?
O=C(c1ccc(Cl)cc1)c1ccc(CN2C(=O)c3ccccc3C2=O)o1,i,?,i,i,i
COc1cc(OC)cc(N2CC(C)(C)C2=O)c1,i,i,21µM,i,i
CCOc1cc(/C=C2\C(=O)N(Cc3ccc(C)cc3)C(C)=C2C(=O)OC)ccc1O,17.8µM,?,i,i,i
O=C(O)c1ccc2c(c1)C(=O)N([C@@H](Cc1ccc(O)cc1)C(=O)O)C2=O,i,nt,nt,2µM,6.3µM
O=C(c1ccc(N2C(=O)CCC2=O)cc1)N1CCCSC1=Nc1ccccc1,nt,nt,i,nt,nt
CC1CC(C)CN(CCOCCSc2ccc(Cl)cc2)C1 (stereo unspecified),56µM,i,i,i,i[10 µM]
